Compound activity as filed in PubChem.
NPC1 prom act: NPC1 promoter activation | actives 2.4% (n = 320,000) | Potency, µM (series often up to 9.22 µM), inactives show top-dose activation, most hits filed as activators | Huh7 NPC1 promoter luciferase reporter, 24 h; further: % of control where 0% means no effect; nearly all actives have a fitted effect of over 60% in size
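Luminescence from an NPC1 promoter-driven luciferase reporter in stably transfected Huh7 cells was measured after 24 h compound treatment at 37 °C, followed by 10 min ambient incubation with luciferase detection reagent.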
ELG1 DNA repair: inhibitors of ELG1-dependent DNA repair in HEK293T cells | HEK293T ELG1-luciferase reporter, luminescence, 16 h; DNA damage induced by 5-fluorouridine | Potency, µM (series often up to 46.1 µM), for inactives: at the highest dose activity change, negative = inhibition, actives largely listed as inhibitors | actives 2.3% (n = 330,000); further: on the % scale 0 is the no-effect control and ±100 the full control effect; nearly all actives have a fitted effect of over 55% in size
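DMSO vehicle served as the neutral condition. Each well held 2,000 cells given 5-fluorouridine plus compound; after 16 hr at 37 °C/5% CO2, ONE-Glo was added and luciferase measured 30 min later.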
SMN2 splice up: increases expression of the SMN2 splice variant | HEK293 SMN2-luciferase splicing reporter, luminescence, 30-36 h | Potency, µM (highest dose often 46.1 µM), for the others: at the top dose activity change, positive = activation, hits mostly activators | actives 2.8% (n = 210,000); further: % of control where 0% means no effect; nearly all actives have a fitted effect of over 55% in size
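HEK293 cells carry an SMN2 […]–luciferase reporter in which exon 7 inclusion puts luciferase in frame. Cells were plated 10-12 h before compound addition, then incubated 30-36 h at 37C. ONE-Glo luminescence was read; sodium butyrate at 4.5 mM final served as control.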
FLuc counter: inhibits or activates purified firefly luciferase, miR-21 counter-screen | P08659 | purified FLuc, Km substrates, luminescence inhibition | Potency, µM (highest dose often 57.5 µM), for inactives: at the top dose activity change, negative = inhibition, most hits filed as inhibitors | actives 6.9% (n = 360,000) | AID 588342;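 further: plate controls were vehicle for no effect and reference inhibitor for full effect; nearly all actives have a fitted effect of over 55% in size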
Target sequence (P08659 whole entry, looked up): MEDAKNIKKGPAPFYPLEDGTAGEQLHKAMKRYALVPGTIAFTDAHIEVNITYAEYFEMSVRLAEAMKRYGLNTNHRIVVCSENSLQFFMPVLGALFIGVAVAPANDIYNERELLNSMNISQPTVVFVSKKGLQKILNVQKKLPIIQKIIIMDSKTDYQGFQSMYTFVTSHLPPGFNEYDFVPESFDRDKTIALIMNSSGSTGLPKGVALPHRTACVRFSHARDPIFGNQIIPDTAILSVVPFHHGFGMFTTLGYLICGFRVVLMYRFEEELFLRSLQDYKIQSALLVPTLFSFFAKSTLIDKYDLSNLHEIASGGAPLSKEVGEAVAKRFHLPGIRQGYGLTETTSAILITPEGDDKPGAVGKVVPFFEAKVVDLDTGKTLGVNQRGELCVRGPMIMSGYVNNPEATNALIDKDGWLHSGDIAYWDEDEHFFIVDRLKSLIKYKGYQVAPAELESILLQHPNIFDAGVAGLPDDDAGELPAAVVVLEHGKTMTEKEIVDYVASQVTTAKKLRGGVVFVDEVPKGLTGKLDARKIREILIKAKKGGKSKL
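Purified P. pyralis luciferase (10nM final) with 10uM D-luciferin and 10uM ATP (Km levels) in 50mM Tris acetate pH 7.5, 10mM Mg acetate, 0.01% Tween-20, 0.05% BSA; qHTS 6-point titration, ~60 µM downward; luminescence read.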
ELG1 genotox: genotoxicity induction in ELG1-luciferase HEK293T cells. HEK293T ELG1-luciferase reporter, luminescence, 16 h. Potency, µM (titrated, usually from 46 µM), for the others: at the top dose activity change, positive = activation, hits mostly activators. actives 1.3% (n = 330,000). AID 504466; further: % of control where 0% means no effect; nearly all actives have a fitted effect of over 60% in size
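16 hr compound incubation (37 °C, 5% CO2) of HEK293T cells carrying luciferase-tagged ELG1; luciferase then measured by ONE-Glo luminescence after 30 min at RT.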
Rab9 prom act: activates the Rab9 promoter; Huh7 Rab9 promoter-luciferase reporter, luminescence, 24 h; Potency, µM (top dose mostly 9.22 µM), without a hit: top-dose activation, negative = inhibition, usual class: activators; actives 2.8% (n = 320,000); further: % of control where 0% means no effect; nearly all actives have a fitted effect of over 60% in size
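Huh7 reporter line, Rab9 promoter upstream of luciferase. Compound exposure 24 h at 37 °C in reduced-serum medium with 10% FBS. Read-out: luminescence.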
* hit, by the source's call; ? = inconclusive; . = no result given. The list is not random: actives were taken first. Their share in the collection is about 9.2%. The call rests on the fitted dose curve; in most records, active means well fitted curve in the direction sought with a large enough effect; inconclusive means small, poorly fitted or top-dose-only effect, or another doubt; inactive means no such curve, though single readings can be large; an effect the other way counts as inactive or inconclusive. Potency means the concentration at half of the fitted maximal effect.

SMILES	NPC1 prom act	ELG1 DNA repair	SMN2 splice up	FLuc counter	ELG1 genotox	Rab9 prom act
Cn1c(N)c(C(=O)c2cc(-c3ccncc3)nc3ccccc23)c(=O)n(C)c1=O	-2%	?	12%	24µM*	?	0%
CC(C)(C)CC(=O)Nc1ccc(-c2cn3cccnc3n2)cc1	2.8µM*	?	.	9.5µM*	?	?
Cc1ccc(-c2cn(-c3ccc(Cl)cc3)c(S(=O)(=O)CC(=O)Nc3ccccc3)n2)cc1	.	.	3.2µM*	?	.	.
CC(=O)N1CCN(C(=O)c2ccc(NS(=O)(=O)c3ccc4c(c3)OCCO4)cc2)CC1	-1%	-4%	.	3%	-1%	1%
COc1ccccc1N1CCN(/N=C/c2ccc(OC)c(OC)c2OC)CC1	0%	-6%	6%	-2%	0%	1%
O=C(COC(=O)c1ccc(Br)o1)Nc1ncc([N+](=O)[O-])s1	17%	?	.	17µM*	4%	22%
COc1ccc(OCC(=O)N2CCN(c3nnc(-c4ccccc4)c4ccccc34)CC2)cc1	-6%	16µM*	-40%	-13%	-9%	2%
[O-]/[N+](=C\c1ccccc1)c1ccc(Br)cc1	2%	?	.	?	?	-1%
Cc1cccc(CCNC(=O)C2CCN(c3nc4ccccc4nc3C(F)(F)F)CC2)c1	.	.	.	-1%	.	.
CC(=O)Nc1ccc(Nc2nc(-c3sc(C)nc3C)cs2)cc1	-5%	?	.	21µM*	-9%	-1%
Cc1cccc(-c2nc(C#N)c(NCc3ccco3)o2)c1	?	?	.	11µM*	?	?
COc1ccc2nc(/C=N/NC(=O)CCNC(=O)OC(C)(C)C)ccc2c1	?	?	.	13µM*	8%	?
CCn1cc(/C=N\NC(=O)c2c[nH]c3ccccc23)c(C)n1	15%	?	27%	21µM*	4%	19%
C/C=C/C(=O)OCC(=O)Nc1ccc(SC(F)F)cc1	-27%	0%	5%	17µM*	2%	1%
O=C(OC1CCCCC1=O)c1cccc(S(=O)(=O)N2CCOCC2)c1 (stereo not drawn)	10%	-7%	.	4%	-3%	-5%
O=c1c2c3c(sc2nc2n1CCCC2)CCCCC3	16%	?	3%	24µM*	?	11%
COc1ccc(-c2cn(/N=C/c3ccc(Cl)cc3Cl)c(N)n2)cc1	1%	-29%	-26%	-16%	0%	2%
CCOc1ccc(S(=O)(=O)N2CCN(CC(O)COc3cccc([N+](=O)[O-])c3)CC2)cc1 (stereo not drawn)	-44%	15µM*	.	0%	-2%	-2%
O=C(c1cc2ccccc2oc1=O)N1CCN(c2ncccn2)CC1	19%	?	2%	21µM*	18µM*	?
CCOc1cc(/C=N/N=C/c2ccc(O)c(OCC)c2)ccc1O	2%	-9%	.	3%	-3%	1%
CN(C)c1ccc(N=Cc2nc(-c3ccccc3)oc2OC(=O)c2cccc(Br)c2)cc1	?	?	16µM*	?	?	28%
CC1(C)Cc2c(sc3c2c(=N)n(Cc2ccco2)c(=O)n3CC(=O)Nc2ccccc2)CO1	5%	9.2µM*	?	-6%	2%	-1%
COc1ccc(-n2ncc3c(N4CCN(c5cccc(C)c5C)CC4)ncnc32)cc1	-10%	13%	.	0%	1%	-1%
N#C/C(=C(/O)c1cccc(F)c1)c1nc2ccccc2s1	?	?	.	19µM*	9%	?
CSCCC(NS(=O)(=O)c1ccc2c(c1)oc(=O)n2C)C(=O)NCCc1ccc(C)cc1 (stereo not drawn)	.	.	.	-2%	.	.
CCN1C(=O)[C@@H]2[C@@H](c3ccc(SC4CCCCC4)cc3)N3CCC[C@@]3(C(=O)OC)[C@@H]2C1=O	-2%	11%	.	-2%	-3%	-4%
Cc1cc(C(=O)OCC(=O)N2CC(C)OC(C)C2)c2ccccc2n1 (stereo not drawn)	-4%	11%	.	6%	-1%	1%
